# PubChem BioAssay
# Active and inactive are the calls of the source.
# Assays:
# [1] = test system: PRMT1 (protein arginine N-methyltransferase 1); experiment: small molecules binding arginine methyltransferase PRMT1 – biochemical, small-molecule microarray, 635 nm fluorescence, primary screen (AID 1088); details: higher = more signal;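 also: binding of Prmt1 protein to compounds spotted on small-molecule microarray slides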
# [2] = growth effects on S. cerevisiae YJM789 – YJM789 clinical isolate, OD600, 24 h, basal, primary screen (AID 1089); details: higher = more signal, called active from +8 up or from −8 down;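 also: growth of clinical yeast isolate S. cerevisiae YJM 789 seeded 1000 cells per well; test concentration not given here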
# [3] = S. pombe growth modifiers, basal conditions – strain 972, OD600, 24 h, no modulator, primary screen (AID 1090);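 also: basal condition with compound alone and no growth modifier present; test concentration not given here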; details: S. pombe 972 growth, higher = more signal, called active from +8 up or from −8 down
# [4] = budding yeast growth modifiers under rapamycin – strain BY4716, OD600, 96 h, primary screen (AID 1091); also: test concentration not given here; details: S. cerevisiae BY4716 + rapamycin, higher = more signal, called active from +8 up or from −8 down
# [5] = target: Torsin-1A-interacting protein 2 (Homo sapiens) (UniProt Q8NFQ8); experiment: small molecules binding lysate-expressed LULL1 – cell lysate, human LULL1 lysate, 635/667 nm fluorescence, primary screen (AID 1092); details: small-molecule microarray, hLULL1 lysate binding, 635 nm fluorescence; higher = more signal;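 also: probe is lysate of COS7 cells overexpressing human LULL1; score merges per-feature 667 nm fluorescence with signal-to-noise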
# [6] = optical density change of DRC41 E. coli – strain DRC41, OD650, 24 h, E. coli filamentation project, primary screen (AID 1093);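 also: MC1000 strain lacking acrAB efflux and sulA so SOS filamentation is blocked; test concentration not given here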; details: E. coli DRC41 growth, higher = more signal, called active from +8 up or from −8 down
# [7] = probe aLefty2 binding to arrayed compounds – biochemical, biotinylated probe, 635/667 nm fluorescence, primary screen (AID 1094); details: small-molecule microarray, higher = more signal;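 also: score merges spot fluorescence near 667 nm with spot signal-to-noise ratio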
# [8] = test system: Noggin (protein binding on small-molecule microarray); experiment: small molecules binding Noggin protein – biochemical, 635/667 nm fluorescence, primary screen (AID 1095); details: 635 nm fluorescence, higher = more signal;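 also: score merges 667 nm feature fluorescence with signal to noise over triplicate slides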
# [9] = target: Neurogenic locus notch homolog protein 3 (Homo sapiens) (UniProt Q9UM47); experiment: small molecules binding NOTCH3 protein – biochemical, 635/667 nm fluorescence, primary screen (AID 1096); details: small-molecule microarray, 635 nm fluorescence, higher = more signal
# [10] = probe aEGFR binding to arrayed compounds – biochemical, biotinylated probe, 635/667 nm fluorescence, primary screen (AID 1097); details: small-molecule microarray, higher = more signal;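 also: probe is a biotinylated anti-EGFR antibody binding compounds printed on slides; score combines fluorescence near 667 nm and signal to noise of each spot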
# [11] = test system: Plasmodium falciparum Sir2 (PF13_0152, Sir2A); experiment: Plasmodium falciparum Sir2A binding compounds – biochemical, small-molecule microarray, 635 nm fluorescence, primary screen (AID 1098); details: fluorescence 635 nm, higher = more signal;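 also: score merges spot fluorescence intensity with its signal-to-noise ratio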
# [12] = probe aDKK1 binding to arrayed compounds – biochemical, biotinylated probe, 635/667 nm fluorescence, primary screen (AID 1099); details: small-molecule microarray, higher = more signal;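 also: score merges 667nm spot fluorescence with signal to noise across triplicate slides; reference of the scale not given here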
# [13] = probe aCHRDL2 binding to arrayed compounds – biochemical, biotinylated probe, 635/667 nm fluorescence, primary screen (AID 1100); details: small-molecule microarray, higher = more signal
# [14] = change in splice reporter luminescence, either direction, cell-based, HEK293, spliceosome inhibition project, primary screen (AID 1101); details: HEK293 splicing luciferase reporter, 24 h, higher = more signal, called active from +8 up or from −8 down;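 also: HEK293 cells carrying a splicing-competent luciferase reporter gene; test concentration not given here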
# [15] = target: Fibroblast growth factor 10 (Homo sapiens) (UniProt O15520); experiment: compounds binding fibroblast growth factor 10 – biochemical, small-molecule microarray, 635 nm fluorescence, primary screen (AID 1102); details: FGF10 binding, fluorescence 635 nm, higher = more signal
# [16] = test system: glycogen synthase kinase-3 (GSK3A per assay name; protocol says GSK3B); experiment: compounds binding glycogen synthase kinase-3 – biochemical, small-molecule microarray, 635 nm fluorescence, GSK3A, primary screen (AID 1103); details: fluorescence 635 nm, higher = more signal; also: the record names both GSK3A and GSK3B
# [17] = target: Epidermal growth factor receptor (Homo sapiens) (UniProt P00533); experiment: compounds binding epidermal growth factor receptor – biochemical, small-molecule microarray, 635 nm fluorescence, primary screen (AID 1104); details: EGFR binding, higher = more signal;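 also: score merges 667 nm emission intensity with spot signal to noise over triplicate slides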
# [18] = target: Follistatin-related protein 3 (Homo sapiens) (UniProt O95633); experiment: compounds binding follistatin-related protein 3 – biochemical, small-molecule microarray, 635 nm fluorescence, primary screen (AID 1105); details: FSTL3 binding, higher = more signal;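 also: score merges emission near 667 nm and signal to noise per printed spot across three slides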
# [19] = target: Dickkopf-related protein 1 (Homo sapiens) (UniProt O94907); experiment: small molecules binding DKK1 protein – biochemical, small-molecule microarray, 635 nm fluorescence scan, primary screen (AID 1106); details: higher = more signal;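 also: score merges emission near 667 nm with signal to noise over three replicate slides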
# [20] = test system: Inhibin beta A chain (activin A); experiment: small molecules binding activin A – biochemical, small-molecule microarray, 635 nm fluorescence scan, primary screen (AID 1107); details: INHBA, higher = more signal;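 also: mouse activin A protein probed at 4.33 µg/mL on printed slides; score merges bound-protein fluorescence near 667 nm with spot signal-to-noise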
# Epidermal growth factor receptor (Homo sapiens), sequence (P00533 whole entry, looked up): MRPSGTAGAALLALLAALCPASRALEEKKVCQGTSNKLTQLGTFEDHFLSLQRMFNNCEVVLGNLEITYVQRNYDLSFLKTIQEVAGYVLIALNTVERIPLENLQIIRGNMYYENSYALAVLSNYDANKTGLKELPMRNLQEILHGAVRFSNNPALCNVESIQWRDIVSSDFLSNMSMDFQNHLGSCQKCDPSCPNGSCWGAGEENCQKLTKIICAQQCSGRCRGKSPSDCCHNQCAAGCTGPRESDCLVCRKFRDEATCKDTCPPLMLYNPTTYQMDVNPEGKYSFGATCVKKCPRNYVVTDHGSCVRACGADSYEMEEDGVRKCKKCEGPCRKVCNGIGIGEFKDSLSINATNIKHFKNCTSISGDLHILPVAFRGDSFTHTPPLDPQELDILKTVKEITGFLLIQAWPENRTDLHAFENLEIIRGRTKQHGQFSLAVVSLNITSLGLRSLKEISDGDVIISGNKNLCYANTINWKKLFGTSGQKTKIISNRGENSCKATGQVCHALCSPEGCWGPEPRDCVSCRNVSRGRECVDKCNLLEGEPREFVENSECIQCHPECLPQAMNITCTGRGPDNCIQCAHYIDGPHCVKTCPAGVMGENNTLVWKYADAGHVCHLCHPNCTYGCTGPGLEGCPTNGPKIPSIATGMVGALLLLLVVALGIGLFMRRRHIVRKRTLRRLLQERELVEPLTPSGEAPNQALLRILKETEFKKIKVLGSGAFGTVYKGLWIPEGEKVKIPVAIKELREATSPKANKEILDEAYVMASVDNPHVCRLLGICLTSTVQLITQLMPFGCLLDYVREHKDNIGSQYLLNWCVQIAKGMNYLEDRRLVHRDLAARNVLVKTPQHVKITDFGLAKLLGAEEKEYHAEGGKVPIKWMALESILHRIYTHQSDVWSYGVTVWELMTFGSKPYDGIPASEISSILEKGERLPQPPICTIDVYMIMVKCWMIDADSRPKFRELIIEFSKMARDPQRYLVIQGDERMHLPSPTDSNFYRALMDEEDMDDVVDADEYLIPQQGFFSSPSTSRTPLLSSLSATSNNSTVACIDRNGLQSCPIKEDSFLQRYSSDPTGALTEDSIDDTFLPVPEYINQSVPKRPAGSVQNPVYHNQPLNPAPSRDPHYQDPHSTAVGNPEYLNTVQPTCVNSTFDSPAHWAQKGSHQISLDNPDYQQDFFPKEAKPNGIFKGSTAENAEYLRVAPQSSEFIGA
# Neurogenic locus notch homolog protein 3 (Homo sapiens), sequence (Q9UM47 whole entry, looked up): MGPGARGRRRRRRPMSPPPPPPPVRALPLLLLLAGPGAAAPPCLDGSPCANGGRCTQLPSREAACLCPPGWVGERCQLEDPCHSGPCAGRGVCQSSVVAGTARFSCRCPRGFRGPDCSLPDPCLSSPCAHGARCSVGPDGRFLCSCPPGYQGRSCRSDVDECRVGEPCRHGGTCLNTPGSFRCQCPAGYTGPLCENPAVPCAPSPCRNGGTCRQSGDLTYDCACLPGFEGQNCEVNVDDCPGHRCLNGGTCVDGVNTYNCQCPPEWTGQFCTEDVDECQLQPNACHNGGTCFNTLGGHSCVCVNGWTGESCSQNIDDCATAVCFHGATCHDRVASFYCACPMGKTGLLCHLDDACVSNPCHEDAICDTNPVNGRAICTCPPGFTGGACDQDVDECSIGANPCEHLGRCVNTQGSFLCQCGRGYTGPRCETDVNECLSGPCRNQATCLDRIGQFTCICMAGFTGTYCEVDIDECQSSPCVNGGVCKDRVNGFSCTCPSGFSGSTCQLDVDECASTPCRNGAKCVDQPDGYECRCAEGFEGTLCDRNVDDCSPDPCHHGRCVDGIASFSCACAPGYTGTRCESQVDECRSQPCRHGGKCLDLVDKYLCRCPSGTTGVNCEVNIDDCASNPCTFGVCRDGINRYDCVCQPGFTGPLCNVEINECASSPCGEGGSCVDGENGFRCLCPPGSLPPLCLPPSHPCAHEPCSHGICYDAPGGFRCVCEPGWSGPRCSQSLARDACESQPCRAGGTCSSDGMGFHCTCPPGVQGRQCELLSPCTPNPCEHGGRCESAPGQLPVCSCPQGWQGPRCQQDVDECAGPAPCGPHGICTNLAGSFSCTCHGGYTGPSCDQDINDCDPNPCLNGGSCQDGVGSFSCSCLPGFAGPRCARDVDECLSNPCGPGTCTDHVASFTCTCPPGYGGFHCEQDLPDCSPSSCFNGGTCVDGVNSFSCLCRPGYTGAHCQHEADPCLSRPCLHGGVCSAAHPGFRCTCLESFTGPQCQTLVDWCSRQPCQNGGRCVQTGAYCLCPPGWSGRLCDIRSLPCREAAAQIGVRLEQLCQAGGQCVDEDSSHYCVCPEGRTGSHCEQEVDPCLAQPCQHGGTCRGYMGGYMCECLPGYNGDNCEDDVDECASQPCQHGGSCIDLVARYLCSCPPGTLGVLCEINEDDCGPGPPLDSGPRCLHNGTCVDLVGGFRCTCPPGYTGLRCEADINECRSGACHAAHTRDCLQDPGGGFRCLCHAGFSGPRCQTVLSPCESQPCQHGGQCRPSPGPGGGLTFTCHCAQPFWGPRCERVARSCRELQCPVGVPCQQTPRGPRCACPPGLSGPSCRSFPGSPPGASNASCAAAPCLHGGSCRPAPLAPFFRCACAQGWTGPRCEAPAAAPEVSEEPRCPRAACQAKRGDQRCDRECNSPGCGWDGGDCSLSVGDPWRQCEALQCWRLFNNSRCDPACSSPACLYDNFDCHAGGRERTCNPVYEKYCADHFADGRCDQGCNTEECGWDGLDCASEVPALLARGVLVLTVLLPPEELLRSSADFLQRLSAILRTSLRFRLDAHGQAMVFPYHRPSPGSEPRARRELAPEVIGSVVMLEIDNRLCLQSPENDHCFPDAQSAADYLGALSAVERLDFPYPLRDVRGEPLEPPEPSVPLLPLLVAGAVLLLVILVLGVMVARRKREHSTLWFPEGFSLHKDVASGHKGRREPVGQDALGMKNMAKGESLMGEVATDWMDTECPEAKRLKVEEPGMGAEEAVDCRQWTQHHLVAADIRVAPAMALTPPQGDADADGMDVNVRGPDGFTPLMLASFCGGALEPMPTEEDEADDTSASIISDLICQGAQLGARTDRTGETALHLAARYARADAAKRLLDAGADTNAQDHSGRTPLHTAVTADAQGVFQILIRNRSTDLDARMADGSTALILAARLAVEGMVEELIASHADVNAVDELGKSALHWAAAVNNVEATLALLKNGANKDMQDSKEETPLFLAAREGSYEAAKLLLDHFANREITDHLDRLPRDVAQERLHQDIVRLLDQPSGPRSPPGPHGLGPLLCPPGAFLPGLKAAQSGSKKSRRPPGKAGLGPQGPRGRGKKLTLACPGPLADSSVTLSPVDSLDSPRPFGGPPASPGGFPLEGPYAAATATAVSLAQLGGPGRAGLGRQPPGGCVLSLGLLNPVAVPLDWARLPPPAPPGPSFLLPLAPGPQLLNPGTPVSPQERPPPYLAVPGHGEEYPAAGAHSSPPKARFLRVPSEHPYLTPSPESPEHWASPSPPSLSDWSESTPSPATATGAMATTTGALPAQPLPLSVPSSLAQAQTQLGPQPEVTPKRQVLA
# Torsin-1A-interacting protein 2 (Homo sapiens), sequence (Q8NFQ8 whole entry, looked up): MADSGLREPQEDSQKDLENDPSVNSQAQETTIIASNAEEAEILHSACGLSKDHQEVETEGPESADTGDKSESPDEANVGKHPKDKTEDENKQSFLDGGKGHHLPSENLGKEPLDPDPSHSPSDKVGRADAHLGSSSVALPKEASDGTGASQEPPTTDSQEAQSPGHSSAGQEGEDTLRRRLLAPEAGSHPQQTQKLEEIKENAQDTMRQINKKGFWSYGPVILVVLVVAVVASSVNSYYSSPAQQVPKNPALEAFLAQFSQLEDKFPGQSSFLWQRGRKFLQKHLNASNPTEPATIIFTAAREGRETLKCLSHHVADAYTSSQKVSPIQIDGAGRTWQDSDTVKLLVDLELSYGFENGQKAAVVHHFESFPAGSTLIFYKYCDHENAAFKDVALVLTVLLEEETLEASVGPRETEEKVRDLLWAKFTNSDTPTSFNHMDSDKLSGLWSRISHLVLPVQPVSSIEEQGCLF
# Fibroblast growth factor 10 (Homo sapiens), sequence (O15520 whole entry, looked up): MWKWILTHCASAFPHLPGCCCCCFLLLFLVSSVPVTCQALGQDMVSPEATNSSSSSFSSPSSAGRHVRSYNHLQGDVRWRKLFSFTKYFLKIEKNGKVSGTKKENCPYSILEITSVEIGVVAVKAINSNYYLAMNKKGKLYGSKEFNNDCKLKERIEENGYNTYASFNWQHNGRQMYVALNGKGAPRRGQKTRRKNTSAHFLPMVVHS
# Dickkopf-related protein 1 (Homo sapiens), sequence (O94907 whole entry, looked up): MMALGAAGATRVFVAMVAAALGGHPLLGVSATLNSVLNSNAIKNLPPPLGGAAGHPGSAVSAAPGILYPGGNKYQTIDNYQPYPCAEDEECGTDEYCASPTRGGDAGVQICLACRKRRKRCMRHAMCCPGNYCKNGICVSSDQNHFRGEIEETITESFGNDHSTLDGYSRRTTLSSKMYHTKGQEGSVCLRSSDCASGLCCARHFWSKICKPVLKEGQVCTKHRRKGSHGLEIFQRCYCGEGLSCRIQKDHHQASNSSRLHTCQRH
# Follistatin-related protein 3 (Homo sapiens), sequence (O95633 whole entry, looked up): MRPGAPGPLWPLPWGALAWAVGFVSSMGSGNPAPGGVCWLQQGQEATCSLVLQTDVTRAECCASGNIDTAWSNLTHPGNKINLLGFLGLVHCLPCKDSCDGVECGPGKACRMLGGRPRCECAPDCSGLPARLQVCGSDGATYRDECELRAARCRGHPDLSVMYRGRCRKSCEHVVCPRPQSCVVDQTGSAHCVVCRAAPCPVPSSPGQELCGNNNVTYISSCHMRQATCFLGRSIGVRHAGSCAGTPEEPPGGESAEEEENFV
SMILES,composite z-score [1],z-score [2],z-score [3],z-score [4],composite z-score [5],z-score [6],composite z-score [7],composite z-score [8],composite z-score [9],composite z-score [10],composite z-score [11],composite z-score [12],composite z-score [13],z-score [14],composite z-score [15],composite z-score [16],composite z-score [17],composite z-score [18],composite z-score [19],composite z-score [20]
CC(C)c1ccc(NN2C(C(O)c3ccc(C#N)cc3)C=CC3C(=O)N(c4ccccc4)C(=O)C32)cc1 (stereo not given),1.54,0.902 (inactive),0.608 (inactive),0.44 (inactive),3.36,-1.27 (inactive),0.286,-0.144,1.07,0.16,1.28,0.935,0.836,0.44 (inactive),0.98,0.888,0.397,1.24,-0.103,1
COc1cc2c(cc1O)C=[N+](Cc1sc3ccccc3c1Cl)CC2,0.286,-1.02 (inactive),-15.5 (active),-1.31 (inactive),-0.0121,0.461 (inactive),0.0216,0.346,-0.119,-0.126,0.209,0.0295,0.494,0.134 (inactive),-0.0275,0.0717,0.454,-0.0687,0.396,1.19
COC(=O)[C@@]1(Cc2ccccc2)[C@H]2c3cc(C(=O)N4CCCC4)n(CCc4ccccn4)c3C[C@H]2CN1C(=O)c1ccccc1,0.123,-0.789 (inactive),0.741 (inactive),0.0746 (inactive),3.93,0.026 (inactive),0.754,0.678,0.915,0.338,1.04,0.897,1.02,-2.09 (inactive),0.874,1.14,0.142,0.921,-0.37,1.11
NC(=O)[C@@]1(Cc2ccccc2)COC(c2ccc(OCCCO)cc2)=N1,-0.57,1.2 (inactive),0.196 (inactive),1.19 (inactive),3.05,1.05 (inactive),-0.0736,-0.555,-0.537,-0.136,0.0491,0.618,0.836,0.444 (inactive),0.594,-0.923,-0.377,-0.807,-0.636,0.663
COc1ccc([Si](C)(C)[C@@H]2[C@@H](CCO)O[C@]3(C(=O)N(Cc4cccc(NC(=O)[C@H](C)O)c4)c4ccccc43)[C@H]2C)cc1,1.54,1.84 (inactive),0.193 (inactive),34.6 (active),2.84,-0.327 (inactive),-0.159,0.474,0.662,-0.152,1.42,1.09,0.0838,-2.89 (inactive),1.08,1.27,0.0532,0.399,0.244,-0.437
